# ± gives the standard deviation of the averaged measurements. Whole data set: some 1,600 compounds, median “normalized intracellular growth (luminescence, IQM-normalized) in RAW264.7 macrophages” near 1, cut for the lowest 2% near 0.43. For the sample, the lowest values were picked, then their nearest neighbours and some compounds at random.
# Tested on: Salmonella enterica serovar Typhimurium SL1344
# Experiment: normalized intracellular growth (luminescence, IQM-normalized) in RAW264.7 macrophages (fraction of plate interquartile mean); higher = more bacterial growth (less inhibition)
# Conditions: 10 µM
SMILES,normalized intracellular growth (time point: T3 (3 h)),normalized intracellular growth (time point: Tfinal (~6 h))
O=C([O-])[C@H]1/C(=C/CO)O[C@@H]2CC(=O)N21.[Li+],1.02 ± 0.099,0.812 ± 0.11
CCCc1nc(C(C)(C)O)c(C(=O)OCc2oc(=O)oc2C)n1Cc1ccc(-c2ccccc2-c2nnn[nH]2)cc1,1 ± 0.026,0.855 ± 0.39
Cn1nnnc1SCC1=C(C(=O)O)N2C(=O)[C@@H](NC(=O)[C@H](OC=O)c3ccccc3)[C@H]2SC1,0.866 ± 0.094,0.979 ± 0.024
CCCCCN(C)CCC(O)(P(=O)(O)O)P(=O)(O)O,0.886 ± 0.014,0.0897 ± 0.012
NC[C@H]1O[C@H](O[C@H]2[C@H](O)[C@@H](O[C@H]3O[C@H](CO)[C@@H](O)[C@H](N)[C@H]3O)[C@H](N)C[C@@H]2N)[C@H](N)[C@@H](O)[C@@H]1O,0.81 ± 0.012,0.554 ± 0.025
CCn1cc(C(=O)O)c(=O)c2cc(F)c(N3CCNCC3)cc21,1.07 ± 0.028,1.19 ± 0.029
Cc1ncc([N+](=O)[O-])n1C,0.936 ± 0.053,0.98 ± 0.1
CC(=O)OCC1=C(C(=O)O)N2C(=O)[C@@H](NC(=O)Cc3cccs3)[C@H]2SC1,0.979 ± 0.037,1.01 ± 0.027
Cl.N=C(N)NCCC[C@H](N)C(=O)O,1.05 ± 0.065,1.02 ± 0.092
CCn1cc(C(=O)O)c(=O)c2ccc(C)nc21,0.994 ± 0.03,0.881 ± 0.37
CC1(C)S[C@@H]2[C@H](N3C(=O)[C@@H](c4ccccc4)NC3(C)C)C(=O)N2[C@H]1C(=O)O,1 ± 0.031,0.974 ± 0.056
CCn1cc(C(=O)O)c(=O)c2cnc(N3CCCC3)nc21,0.929 ± 0.0075,1.04 ± 0.053
O=C(O)c1cn(C2CC2)c2cc(N3CCNCC3)c(F)cc2c1=O,1.14 ± 0.019,0.0127 ± 0.00088
CC(C)Nc1ncccn1,0.928 ± 0.053,1.05 ± 0.2
CCn1cc(C(=O)O)c(=O)c2cnc(N3CCNCC3)nc21,0.974 ± 0.034,0.533 ± 0.082
C[C@H]1[C@H](OC(=O)CCC(=O)O)O[C@@H]2O[C@@]3(C)CC[C@H]4[C@H](C)CC[C@@H]1[C@@]24OO3,0.899 ± 0.045,0.869 ± 0.028
COc1c(N2C[C@@H]3CCCN[C@@H]3C2)c(F)cc2c(=O)c(C(=O)O)cn(C3CC3)c12,1.41 ± 0.1,0.00827 ± 0.001
O=S(=O)(c1cccc2cnccc12)N1CCCNCC1,1.02 ± 0.035,1.13 ± 0.067
O=C(O)c1cc(O)c2c(c1)[C@H]([C@H]1c3cc(C(=O)O)cc(O)c3C(=O)c3c(O[C@@H]4O[C@H](CO)[C@@H](O)[C@H](O)[C@H]4O)cccc31)c1cccc(O[C@@H]3O[C@H](CO)[C@@H](O)[C@H](O)[C@H]3O)c1C2=O,0.957 ± 0.08,0.961 ± 0.026
Cc1nccnc1N1CCCCC1,1.09 ± 0.057,0.933 ± 0.023
CN1CC(=O)N2[C@H](c3ccc4c(c3)OCO4)c3[nH]c4ccccc4c3C[C@@H]2C1=O,1.06 ± 0.072,0.783 ± 0.27
CCOc1nc2cccc(C(=O)O)c2n1Cc1ccc(-c2ccccc2-c2nnn[nH]2)cc1,0.992 ± 0.057,1.04 ± 0.034
CCN(CC)CCNC(=O)c1ccc(NC(C)=O)cc1,1.03 ± 0.065,1 ± 0.12
CCCCC(CC)CN=C(N)N=C(N)NCCCCCCNC(N)=NC(N)=NCC(CC)CCCC (stereo not given),0.994 ± 0.063,1.1 ± 0.035
CO/N=C1\CN(c2nc3c(cc2F)c(=O)c(C(=O)O)cn3C2CC2)CC1CN (stereo not given),0.967 ± 0.014,1.15 ± 0.048
Cc1ccc(S(=O)(=O)NCl)cc1,0.946 ± 0.021,0.902 ± 0.052
NCCCC(O)(P(=O)(O)O)P(=O)(O)O,0.994 ± 0.083,1.12 ± 0.14
CCn1cc(C(=O)O)c(=O)c2cc(F)c(N3CCNC(C)C3)c(F)c21 (stereo not given),0.996 ± 0.098,0.0187 ± 0.0027
NCC(=O)CCC(=O)O,1.09 ± 0.029,1.02 ± 0.042
CN1CC(=O)NC1=N,1.03 ± 0.02,1.1 ± 0.1
